ALOX12 inh: ALOX12 (human) lipoxygenase inhibition; Potency, µM (highest dose often 108 µM), without a hit: at the highest dose activity change, negative = inhibition, hits mostly inhibitors; purified 12hLO, xylenol orange hydroperoxide absorbance; AID 1671190; actives 1.1% (n = 580,000); further: on the % scale 0 is the no-effect control and ±100 the full control effect
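Purified human 12hLO at 150 nM in 25 mM Hepes, 0.01% Triton X-100, pH 7.0, preincubated 15 min at room temperature with compound. Reaction started with 40 uM arachidonic acid, 30 min at room temperature. Hydroperoxide measured by Fe-xylenol orange, 573/405 nm absorbance ratio.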
HP1b binding inh: HP1-beta chromodomain-methylated histone interaction inhibition; Potency, µM (highest dose often 114 µM), for the others: top-dose activity change, negative = inhibition, hits mostly inhibitors; P83916; AID 540317; AlphaScreen HP1-beta / biotin-H3K9me3 peptide binding; actives 0.56% (n = 390,000); further: nearly all actives have a fitted effect of over 70% in size
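HP1-beta protein (50 nM final) preincubated 30 min at room temperature with biotinylated H3(1-18)K9me3 peptide (50 nM) in PBS pH 7.4, 0.01% Tween-20, then compound added for 30 min. AlphaScreen streptavidin donor/nickel chelate acceptor beads (10 ug/mL final), 30 min dark, luminescence read.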
BAZ2B inh: inhibitors of human BAZ2B bromodomain. actives 4.4% (n = 360,000). AlphaScreen BAZ2B-H3K14Ac peptide displacement. Q9UIF8. AID 504333. Potency, µM (highest dose often 114 µM), inactives show at the top dose activity change, negative = inhibition, usual class: inhibitors; further: on the % scale 0 is the no-effect control and ±100 the full control effect; nearly all actives have a fitted effect of over 60% in size
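AlphaScreen luminescence quantifies BAZ2B engagement of H3K14Ac peptide; the protein and biotinylated peptide are both at 50 nM final, buffer PBS pH 7.4 with 0.01% Tween-20, all steps at room temperature.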
Sfp PPTase inh: blocks B. subtilis Sfp PPTase activity; actives 3.5% (n = 310,000); AID 1490; Biochemical Sfp PPTase activity, qHTS; Q9F4F7; Potency, µM, for inactives: largest response in the series, negative = inhibition, usual class: inhibitors;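 further: the enzyme is Sfp with the accession as filed and its product quenches rhodamine fluorescence; 0% = enzyme reaction without inhibitor and -100% = no enzyme wells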
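Reaction rates are the 30-min fluorescence difference (ex 525, em 598 nm) in wells containing 15 nM Sfp, 5 uM rhodamine-CoA and 12.5 uM BHQ-2-YbbR at pH 7.6 with 10 mM MgCl2.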
G9a inh: inhibitors of human histone lysine methyltransferase G9a. Potency, µM (series often up to 102 µM), for the others: at the highest dose activity, negative = inhibition, usual class: inhibitors. Q96KQ7. G9a H3K9 monomethylation, AlphaScreen, 2 h. actives 8.8% (n = 350,000); further: on the % scale 0 is the no-effect control and ±100 the full control effect; nearly all actives have a fitted effect of over 75% in size
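AlphaScreen detection with an anti-monomethyl H3K9 antibody quantified product after a 2 h room-temperature reaction containing 500 nM biotinylated H3K9 peptide, 20 µM SAM and 20 nM enzyme, which had been preincubated 15 min with compound.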
JMJD2A Tudor: inhibitors of human JMJD2A Tudor domain; O75164; AlphaScreen JMJD2A-Tudor / H3K4me3 peptide binding; Potency, µM (top dose mostly 114 µM), without a hit: at the top dose activity change, negative = inhibition, most hits filed as inhibitors; actives 4.4% (n = 390,000); AID 504339; further: on the % scale 0 is the no-effect control and ±100 the full control effect; nearly all actives have a fitted effect of over 50% in size
* hit, by the source's call; ? = inconclusive; . = no result given; ! = a repeat was not active; [ ] = dose if it differs, or a comment. An excerpt weighted towards active compounds, which were near 8.7% of everything screened. The call rests on the fitted dose curve; in most records, active means well fitted curve in the direction sought with a large enough effect; inconclusive means small, poorly fitted or top-dose-only effect, or another doubt; inactive means no such curve, though single readings can be large; an effect the other way counts as inactive or inconclusive. Potency means the concentration at half of the fitted maximal effect.

SMILES | ALOX12 inh | HP1b binding inh | BAZ2B inh | Sfp PPTase inh | G9a inh | JMJD2A Tudor
CCc1ccc(C2c3[nH]c4ccccc4c3CCN2C(=O)c2cc(C)nn2C)cc1 (stereo unspecified) | -18% | -9% | ? | -6% | 16µM* | ?
CCn1c(CNC(=O)Cc2ccc(OC)cc2)n[nH]c1=S | ? | 48% | -22% | 10% | ? | ?
O=C(COC(=O)c1cc2c(s1)CCCC2)Nc1ccc(Cl)cn1 | -10% | 45% | 7% | 17% | ? | 2%
O=C(NCC1CC1)c1ccc(Cn2ccn3nc4c(c3c2=O)CCCC4)cc1 | -11% | . | . | . | . | .
CCOC(=O)/C(C)=N/NC(=O)c1ccc([N+](=O)[O-])cc1 | 16% | 21% | -23% | -3% | -1% | -11%
CSc1ccccc1NC(=O)c1cnccn1 | ? | 6% | 0% | -27% | 25µM* | -24%
Cc1ccc(C=C2C(=O)c3ccccc3C2=O)s1 | ? | ? | 16µM* | ? | ? | ?
O=C(CSc1nc(-c2ccccc2)no1)N1CCN(c2ccccc2F)CC1 | -25% | 35% | 9% | . | 5%[59 µM] | 20µM*
COc1cccc(CN2CC(C(=O)N(C)Cc3nc4ccc(F)cc4[nH]3)CCC2=O)c1 (stereo unspecified) | -6% | 35% | -3% | 21% | . | 9%
COCc1cc(C2C(C(=O)c3ccco3)=C(O)C(=O)N2CCOCCO)ccc1O (stereo unspecified) | ? | -7% | ? | 1% | ? | 50µM*
Cc1cnc(C(=O)NCC2CCCCC(=O)N2)cn1 (stereo unspecified) | 14% | . | . | . | . | .
CCOc1cccc(CNc2ccc(O)cc2)c1OCc1ccc(Cl)cc1 | ? | -7% | -35%[57.1 µM] | 45µM* | 14µM* | 79µM*
O=C(Cn1ccc2cc(Br)ccc21)NC1CC1 | -1% | . | . | . | . | .
O=C(NNC(=O)C12CC3CC(CC(C3)C1)C2)c1cccc(O)c1 | -1% | 7% | -8% | 13% | 19% | -5%
Cc1nc(N2CCN(C)CC2)c2sc(=S)n(-c3ccccc3)c2n1 | -8% | 38% | -2% | -12% | 40µM* | 6%
COc1ccc(CNc2ncnc3ccc(-c4ccoc4)cc23)c(OC)c1 | -27% | . | . | -2% | -29%[0.501 µM] | .
CN1CCCC12Cc1ccccc1CN([S+](C)(=O)[O-])C2 (stereo unspecified) | 10%[12.5 µM] | . | . | . | . | .
Cc1ccc(C2CC2c2n[nH]c(=S)n2-c2cccc(C)c2)cc1 (stereo unspecified) | ? | -19% | -31% | -16% | 14µM* | -27%[11.4 µM]
CCCC(=O)Nc1ccc(C(=O)OC/C(=N/O)c2ccc(OC)cc2)cc1 | 8% | . | . | . | . | .
CCC(CO)NC(=O)c1nc(Cc2c[nH]c3ccccc23)no1 (stereo unspecified) | 14% | . | . | . | . | .
FC(F)(F)c1ccc2c(c1)nc1n2[C@@H](CNC2CCOCC2)COC1 | 21%[176 µM] | . | . | . | . | .
CN(Cc1cnc2ccccc2c1)C(=O)c1ccc(CCC(C)(C)O)cc1 | 21% | . | . | . | . | .
O=[N+]([O-])c1nn(-c2ccc3c(c2)OCCO3)n(O)c1=NCc1ccc(F)cc1 | 6% | ? | 35µM* | -1% | ? | 35µM*
CCN(CC)S(=O)(=O)c1ccc2oc(Nc3ccccc3)nc2c1 | 4% | -23% | -24% | -5% | 32µM* | ?
O=C(NCCCN1CCOCC1)c1ccc2c(=O)n(Cc3ccc(Cl)cc3)c(=S)[nH]c2c1 | -17% | 54% | -35% | -11% | 7.1µM* | -23%
SMILES | ALOX12 inh | HP1b binding inh | BAZ2B inh | Sfp PPTase inh | G9a inh | JMJD2A Tudor
NS(=O)(=O)c1ccc(NC(=S)NCc2ccco2)cc1 | ? | ? | ? | 20µM* | 3.2µM* | -29%
Cc1oc(C)c2c(=O)ccc3c(c12)OC(N)=C(C#N)C3c1ccccc1 (stereo unspecified) | ? | -23% | ? | -35% | 8.9µM* | -35%
CCCCNC(=O)c1cccc(NC(=O)Cc2ccccc2)c1 | 5% | . | . | . | . | .
CC(=O)c1cccc(NC(=O)O[C@@H]2CO[C@H]3[C@@H]2OC[C@@H]3NC(=S)Nc2cccc3ccccc23)c1 | 6% | . | . | . | . | .
CCCOc1ccc(/C(O)=C2/C(=O)C(=O)N(CCN(C)C)C2c2ccc(O)c(OC)c2)cc1 (stereo unspecified) | . | 50% | 9% | 8% | 45µM* | -29%
COc1ccc(Cc2n[nH]c(=S)n2N)cc1OC | ? | ? | ? | 20µM* | 3.2µM* | 7.9µM*
O=C(Nc1ccccc1)C1=C(c2ccccc2)S(=O)(=O)CCS1(=O)=O | -4% | 55% | -14% | 13µM* | 28µM* | -2%
O=C(O)[C@H]1CCCN1S(=O)(=O)c1cccc2cccnc12 | 10% | 35% | 11% | . | 13%[12.7 µM] | -27%
COc1cccc2cc(S(=O)(=O)N3CCCCC3)c(=O)oc12 | 13% | . | . | . | . | .
Oc1cccc(Nc2ccccc2)c1 | -28% | -9% | ? | . | -4%[0.501 µM] | -31%
COc1ccccc1/C=C/C=N/n1c(C2CCCCC2)n[nH]c1=S | ? | ? | -34% | -4% | 3.2µM* | ?
COc1ccc(C(=O)NC(=S)Nc2ccccc2N2CCCCC2)cc1[N+](=O)[O-] | 40µM* | ? | ? | 9% | 10%[59 µM] | ?
COc1cc(C2C3=C(CCCC3=O)Nc3c(C#N)cnn32)ccc1O (stereo unspecified) | 15% | . | . | . | . | .
O=C(c1ccc(Cn2cc(Cl)cn2)o1)N1CCN(Cc2ccc3c(c2)OCO3)CC1 | . | 4% | ? | -29% | 45µM* | -18%
O=C1Cc2c(-c3ccccc3OCc3ccccc3)n[nH]c2CN1Cc1ccccn1 | -10%[176 µM] | . | . | . | . | .
O=c1[nH]ccn1C1CCN(Cc2cccnc2)CC1 | 104%[176 µM] | . | . | . | . | .
COc1ccc(C(=O)NNC(=O)C(=O)N2CCCCC2)cc1OC | ? | 19% | -5% | -5% | ? | 25µM*
CCOc1ccc(NC(=O)CN(C)Cc2cc(=O)n3c(-c4ccccc4)csc3n2)cc1OCC | -1% | 6% | ? | 1% | 50µM* | -26%
Cc1ccc(OCC(=O)N(C)CC(=O)N(CC(C)C)c2c(N)n(CC(C)C)c(=O)[nH]c2=O)cc1C | 14% | . | . | . | . | .
c1ccc(C2=NNC(c3ccccn3)=NN2)nc1 | ? | 49% | 2.8µM* | 13µM* | 32µM* | 7.1µM*
Cc1ccc(-c2nc(CN(C)CC(=O)N(C)C)co2)cc1 | -24% | . | . | . | . | .
CCOC(=O)N1CCN([N+]([O-])=NOc2cc(O/N=[N+](\[O-])N(C)C)c([N+](=O)[O-])cc2[N+](=O)[O-])CC1 | . | 12% | . | ? | . | -19%
COc1cc(NC(=O)CSc2ccc(-c3ccco3)nn2)cc(OC)c1 | -6% | 29% | -38% | 28µM* | ? | -32%
O=[N+]([O-])c1ccccc1C1Nc2cccc3cccc(c23)N1 | ? | ? | 32µM* | 8.9µM* | 2.8µM* | 40µM*

Screening results as filed in PubChem.
